Values joined by “and” are separate entries in the source; they are usually repeats but may differ in a detail not shown here. Equal values may be shown once. Records with an inconclusive call do not appear. Active and inactive are the calls of the source. Rule for the calls, unless noted: active = hit-call score of the fitted dose curve at least 0.9, where 1 is the maximum; inactive = score below 0.9.
Experiments:
[1] = biological target: Retinoic acid receptor RXR-alpha (Homo sapiens) (UniProt P19793); test: ATG_RXRa_TRANS: Attagene TRANS-FACTORIAL HepG2 Assay for human Retinoid X Receptor alpha (RXRa) (AID 2283012; active = hit-call score of the fitted dose curve at least 0.9, where 1 is the maximum)
Summary of the method: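 Transient transfection of human HepG2 with multiple GAL4-UAS reporter constructs; 24 h compound exposure; total RNA isolated, reverse-transcribed, PCR-amplified, 6-FAM labelled, HpaI-cut, resolved by capillary electrophoresis. Positive-direction fit versus DMSO.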

[2] = biological target: human Retinoid X Receptor beta (RXRb), RXRB (gene 6257) (UniProt P28702); test: ATG_RXRb_TRANS: Attagene TRANS-FACTORIAL HepG2 Assay for human Retinoid X Receptor beta (RXRb) (AID 2283013; active = hit-call score of the fitted dose curve at least 0.9, where 1 is the maximum)
Summary of the method: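 Transfect HepG2 with GAL4-UAS multi-reporter constructs (chimeric NR-Gal4, TRANS format); dose compound 24 h; isolate RNA, RT-PCR, FAM primer extension, HpaI digest; quantify by capillary electrophoresis; positive direction vs DMSO.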

[3] = read-out: E-selectin (Homo sapiens) (UniProt P16581); test: BSK_3C_Eselectin: BioMAP Diversity Plus: 3C Assay for Eselectin Biomarker Activity (AID 2283015); settings: primary human endothelial cells (HUVEC); actives raise or lower the signal;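 note: cell surface E-selectin protein quantified by ELISA 24 h after dosing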
Summary of the method: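 Primary human umbilical vein endothelial cells (3C system) were dosed with chemical and cell-surface E-selectin measured by ELISA 24 h later. Bidirectional curve fitting used DMSO as negative control and baseline.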

[4] = read-out: Interleukin-1 alpha (IL1a), IL1A (gene 3552); test: BSK_BE3C_IL1a: BioMAP Diversity Plus: BE3C Assay for Interleukin-1 alpha (IL1a) Biomarker Activity (AID 2283016); settings: primary human bronchial epithelial cells; actives raise or lower the signal
Summary of the method: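 BE3C primary human bronchial epithelium; cpd 24 h; IL-1a by ELISA; bidirectional fit vs DMSO; parallel SRB (0.1% SRB, 10% TCA fix, 560 nm) for cytotoxicity.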

[5] = read-out: Monocyte Chemoattractant Protein-1 (MCP1), CCL2 (gene 6347); test: BSK_3C_MCP1: BioMAP Diversity Plus: 3C Assay for Monocyte Chemoattractant Protein-1 (MCP1) Biomarker Activity (AID 2283017); settings: primary human endothelial cells (HUVEC); actives raise or lower the signal
Summary of the method: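 Primary human umbilical vein endothelial cells (3C system) were exposed to test chemical for 24 h, after which MCP-1 was quantified by ELISA. Activity was fitted bidirectionally against DMSO as negative control and baseline.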

[6] = read-out: Monocyte Chemoattractant Protein-1 (MCP1), CCL2 (gene 6347); test: BSK_4H_MCP1: BioMAP Diversity Plus: 4H Assay for Monocyte Chemoattractant Protein-1 (MCP1) Biomarker Activity (AID 2283018); settings: primary human endothelial cells (HUVEC); actives raise or lower the signal
Summary of the method: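 ELISA read-out of MCP-1 from human vascular endothelial primary cells taken at 24 hours after compound exposure. Activity was fitted in both directions relative to DMSO, which served as negative control.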

[7] = read-out: Human Leukocyte Antigen - DR isotype (HLADR), HLA-DRA (gene 3122); test: BSK_3C_HLADR: BioMAP Diversity Plus: 3C Assay for Human Leukocyte Antigen - DR isotype (HLADR) Biomarker Activity (AID 2283019); settings: primary human endothelial cells (HUVEC); actives raise or lower the signal
Summary of the method: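 Primary human umbilical vein endothelial cells (3C system) were dosed with compound and cell-surface HLA-DR was quantified by ELISA at 24 h. Activity was fitted bidirectionally against DMSO as negative control and baseline.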

[8] = read-out: Interleukin-8 (IL8), CXCL8 (gene 3576); test: BSK_3C_IL8: BioMAP Diversity Plus: 3C Assay for Interleukin-8 (IL8) Biomarker Activity (AID 2283020); settings: primary human endothelial cells (HUVEC); actives raise or lower the signal
Summary of the method: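 ELISA read-out of IL-8 from human umbilical vein endothelium, measured 24 h after chemical dosing. Activity is expressed relative to DMSO negative control, with both increases and decreases fitted.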

[9] = read-out: Monokine induced gamma interferon (MIG), CXCL9 (gene 4283); test: BSK_3C_MIG: BioMAP Diversity Plus: 3C Assay for Monokine induced gamma interferon (MIG) Biomarker Activity (AID 2283021); settings: primary human endothelial cells (HUVEC); actives raise or lower the signal
Summary of the method: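 Read-out is ELISA detection of MIG on human umbilical vein endothelial cells, taken 24 h after dosing. Gain or loss of signal was scored relative to DMSO controls using bidirectional curve fitting.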

[10] = BSK_3C_SRB: Viability Assessment in the BioMAP Diversity Plus: 3C Assay (AID 2283023); settings: primary human endothelial cells (HUVEC);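 note: fitted both ways against DMSO so a hit may be signal rise or drop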
Summary of the method: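 Primary human umbilical vein endothelial cells in the 3C system were read 24 h after compound dosing. Total protein was stained with 0.1% sulforhodamine B after 10% TCA fixation and read at 560 nm, with bidirectional fitting against DMSO as baseline.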

[11] = read-out: Matrix Metallopeptidase 1 (MMP1), MMP1 (gene 4312); test: BSK_BE3C_MMP1: BioMAP Diversity Plus: BE3C Assay for Matrix Metallopeptidase 1 (MMP1) Biomarker Activity (AID 2283024); settings: primary human bronchial epithelial cells; actives raise or lower the signal
Summary of the method: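 Human bronchial epithelial cells (BE3C system) exposed to compound for 24 h; MMP1 then quantified by ELISA. Activity was fitted in both directions relative to DMSO.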

[12] = BSK_3C_Vis: BioMAP Diversity Plus: 3C Assay for Morphology Visualization (AID 2283025); settings: primary human endothelial cells (HUVEC);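 note: fitted both ways so gain or loss versus DMSO counts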
Summary of the method: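 Chemicals were added to primary human umbilical vein endothelium, cells were incubated 24 h, and morphology was then visualized by light microscopy. Gain or loss of signal was fitted bidirectionally relative to DMSO.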

[13] = read-out: Pselectin, SELP (gene 6403); test: BSK_4H_Pselectin: BioMAP Diversity Plus: 4H Assay for Pselectin Biomarker Activity (AID 2283026); settings: primary human endothelial cells (HUVEC); actives raise or lower the signal
Summary of the method: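 ELISA read-out of P-selectin on human umbilical vein endothelium after 24 h of dosing. Values derive from bidirectional fitting relative to DMSO. Parallel SRB protein staining flagged overt cytotoxicity.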

[14] = BSK_4H_SRB: Viability Assessment in the BioMAP Diversity Plus: 4H Assay (AID 2283027); settings: primary human endothelial cells (HUVEC);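 note: cells exposed to compound for 24 h before staining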
Summary of the method: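 Human umbilical vein endothelial cells, 24 h after chemical dosing; total protein measured by 0.1% sulforhodamine B staining after 10% TCA fixation, read at 560 nm. Bidirectional fitting against DMSO.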

[15] = BSK_BE3C_SRB: Viability Assessment in the BioMAP Diversity Plus: BE3C Assay (AID 2283028); settings: primary human bronchial epithelial cells
Summary of the method: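 Human primary bronchial epithelial cells were exposed to test chemicals for 24 h. Total protein in parallel cultures was then measured by staining with 0.1% sulforhodamine B after 10% TCA fixation, with absorbance read at 560 nm. Activity was fitted bidirectionally against DMSO.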

[16] = read-out: Thrombomodulin, THBD (gene 7056); test: BSK_3C_Thrombomodulin: BioMAP Diversity Plus: 3C Assay for Thrombomodulin Biomarker Activity (AID 2283029); settings: primary human endothelial cells (HUVEC); actives raise or lower the signal
Summary of the method: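 Read-out is ELISA of thrombomodulin on human umbilical vein endothelium 24 h after chemical dosing. Gain or loss of signal is scored relative to DMSO. Overt cytotoxicity is checked in parallel cultures by sulforhodamine B staining.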

[17] = read-out: Urokinase-type plasminogen activator receptor (uPAR), PLAUR (gene 5329); test: BSK_4H_uPAR: BioMAP Diversity Plus: 4H Assay for Urokinase-type plasminogen activator receptor (uPAR) Biomarker Activity (AID 2283030); settings: primary human endothelial cells (HUVEC); actives raise or lower the signal
Summary of the method: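 Primary human umbilical vein endothelial cells were exposed to chemical for 24 h before cell-surface uPAR was quantified by ELISA. Activity was fitted bidirectionally against the DMSO negative control baseline.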

[18] = biological target: human Thyroid Receptor alpha (THRa1), THRA (gene 7067) (UniProt P10827); test: ATG_THRa1_TRANS: Attagene TRANS-FACTORIAL HepG2 Assay for human Thyroid Receptor alpha (THRa1) (AID 2283014; active = hit-call score of the fitted dose curve at least 0.9, where 1 is the maximum)
Summary of the method: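 HepG2 cells transiently transfected with multiplexed GAL4-UAS reporter units for exogenous chimeric THRa1-Gal4; reporter mRNA measured 24 h after dosing by RT-PCR, 6-FAM labelling, HpaI digestion and capillary electrophoresis. Gain-of-signal fitted versus DMSO baseline.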

[19] = biological target: human Vitamin D Receptor (VDR), VDR (gene 7421) (UniProt P11473); test: ATG_VDR_TRANS: Attagene TRANS-FACTORIAL HepG2 Assay for human Vitamin D Receptor (VDR) (AID 2283022; active = hit-call score of the fitted dose curve at least 0.9, where 1 is the maximum)
Summary of the method: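 HepG2 cells were transiently transfected with multiple GAL4-UAS reporter units, so signal reflects exogenous chimeric receptor-Gal4 activity. After 24 h compound exposure, reporter mRNA was measured by RT-PCR, fluorescent labelling and capillary electrophoresis, fitted for gain of signal versus DMSO.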

Measured: AC50

Chain of E-selectin (Homo sapiens) (P16581 whole entry, looked up): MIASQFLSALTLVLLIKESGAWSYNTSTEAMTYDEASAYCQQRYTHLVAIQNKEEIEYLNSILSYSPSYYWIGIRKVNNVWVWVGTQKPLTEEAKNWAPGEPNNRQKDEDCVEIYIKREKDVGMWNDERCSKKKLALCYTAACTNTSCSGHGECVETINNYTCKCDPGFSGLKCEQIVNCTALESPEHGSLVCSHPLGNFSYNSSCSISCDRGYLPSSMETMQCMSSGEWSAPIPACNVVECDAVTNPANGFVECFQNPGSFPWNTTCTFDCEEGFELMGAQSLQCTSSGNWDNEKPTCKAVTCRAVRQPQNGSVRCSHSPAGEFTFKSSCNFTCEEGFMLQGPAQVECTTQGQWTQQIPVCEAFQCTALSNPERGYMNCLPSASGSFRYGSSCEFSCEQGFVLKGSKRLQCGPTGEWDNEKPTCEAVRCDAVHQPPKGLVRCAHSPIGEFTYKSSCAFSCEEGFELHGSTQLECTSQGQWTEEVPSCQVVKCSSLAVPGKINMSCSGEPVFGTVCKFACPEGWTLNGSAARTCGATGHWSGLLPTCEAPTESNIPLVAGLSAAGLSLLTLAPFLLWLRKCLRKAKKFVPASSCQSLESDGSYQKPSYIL
Chain of human Retinoid X Receptor beta (RXRb), RXRB (gene 6257) (P28702 whole entry, looked up, the tested form may be a part): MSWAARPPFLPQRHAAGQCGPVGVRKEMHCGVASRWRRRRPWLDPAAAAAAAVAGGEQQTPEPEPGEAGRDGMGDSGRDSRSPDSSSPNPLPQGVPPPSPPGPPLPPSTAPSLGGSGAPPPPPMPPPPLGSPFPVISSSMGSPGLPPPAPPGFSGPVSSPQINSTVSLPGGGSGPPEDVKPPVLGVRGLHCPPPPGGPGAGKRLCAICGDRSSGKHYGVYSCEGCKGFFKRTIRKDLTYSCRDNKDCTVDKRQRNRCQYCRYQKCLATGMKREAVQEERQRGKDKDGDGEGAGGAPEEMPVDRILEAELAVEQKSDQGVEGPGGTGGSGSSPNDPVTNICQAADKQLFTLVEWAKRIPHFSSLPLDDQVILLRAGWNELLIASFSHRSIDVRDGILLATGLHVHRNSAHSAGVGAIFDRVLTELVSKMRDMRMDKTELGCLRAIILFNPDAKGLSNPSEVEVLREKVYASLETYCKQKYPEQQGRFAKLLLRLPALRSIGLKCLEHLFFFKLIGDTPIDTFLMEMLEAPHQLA
Chain of human Vitamin D Receptor (VDR), VDR (gene 7421) (P11473 whole entry, looked up, the tested form may be a part): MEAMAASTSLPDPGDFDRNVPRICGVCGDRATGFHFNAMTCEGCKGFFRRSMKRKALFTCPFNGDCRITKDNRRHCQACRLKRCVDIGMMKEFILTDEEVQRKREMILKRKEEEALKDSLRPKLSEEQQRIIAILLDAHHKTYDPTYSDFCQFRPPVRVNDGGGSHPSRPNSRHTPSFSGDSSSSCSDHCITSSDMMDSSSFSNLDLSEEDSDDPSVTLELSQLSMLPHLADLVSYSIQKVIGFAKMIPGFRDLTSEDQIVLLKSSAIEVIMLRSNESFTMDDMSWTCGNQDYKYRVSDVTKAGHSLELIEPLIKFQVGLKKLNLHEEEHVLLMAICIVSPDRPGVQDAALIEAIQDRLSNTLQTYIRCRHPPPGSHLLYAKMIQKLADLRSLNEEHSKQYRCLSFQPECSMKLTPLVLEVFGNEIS
Chain of human Thyroid Receptor alpha (THRa1), THRA (gene 7067) (P10827 whole entry, looked up, the tested form may be a part): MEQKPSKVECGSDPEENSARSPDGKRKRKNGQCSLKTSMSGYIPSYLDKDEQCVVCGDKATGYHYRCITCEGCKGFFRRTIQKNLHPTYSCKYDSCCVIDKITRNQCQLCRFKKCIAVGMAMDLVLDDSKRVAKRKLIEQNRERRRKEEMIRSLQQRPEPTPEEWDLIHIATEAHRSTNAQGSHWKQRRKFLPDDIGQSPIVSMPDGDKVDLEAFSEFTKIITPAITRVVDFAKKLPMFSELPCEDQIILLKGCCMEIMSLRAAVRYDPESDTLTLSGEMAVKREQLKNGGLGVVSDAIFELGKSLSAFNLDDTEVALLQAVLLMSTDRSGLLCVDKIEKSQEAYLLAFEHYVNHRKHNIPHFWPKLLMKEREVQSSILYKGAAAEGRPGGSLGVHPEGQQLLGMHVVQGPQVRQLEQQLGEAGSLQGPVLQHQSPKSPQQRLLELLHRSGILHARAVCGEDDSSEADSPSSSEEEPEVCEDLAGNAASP
Chain of Retinoic acid receptor RXR-alpha (Homo sapiens) (P19793 whole entry, looked up, the tested form may be a part): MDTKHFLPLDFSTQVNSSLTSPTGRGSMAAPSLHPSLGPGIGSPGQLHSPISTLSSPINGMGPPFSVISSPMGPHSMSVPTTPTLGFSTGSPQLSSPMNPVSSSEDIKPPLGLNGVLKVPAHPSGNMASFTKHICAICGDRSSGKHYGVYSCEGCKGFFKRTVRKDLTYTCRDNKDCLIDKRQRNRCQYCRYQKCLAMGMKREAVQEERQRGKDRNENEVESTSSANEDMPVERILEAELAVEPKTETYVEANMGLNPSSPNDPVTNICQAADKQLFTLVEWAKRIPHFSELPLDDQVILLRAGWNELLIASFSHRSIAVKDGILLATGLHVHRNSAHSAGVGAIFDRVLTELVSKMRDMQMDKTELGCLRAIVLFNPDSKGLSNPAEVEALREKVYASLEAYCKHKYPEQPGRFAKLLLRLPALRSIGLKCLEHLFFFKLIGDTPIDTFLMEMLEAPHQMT

c1ccc(-c2ccccc2)cc1
active: [2] 110 µM
not listed: [18] | [19]
inactive: all other assays above

CN(C)c1nc(=O)n(C2CCCCC2)c(=O)n1C
not listed: [8] | [15] | [18] | [19]
inactive: all other assays above

CCCCCCCCOC(=O)c1ccccc1C(=O)OCCCCCCCC
active: [7] 12.9 µM | [17] 3.7 µM
not listed: [8] | [14] | [15] | [18] | [19]
inactive: all other assays above

CCOP(=S)(OCC)SCSC(C)(C)C
active: [2] 25.7 µM and 24.6 µM | [7] 32.5 µM
not listed: [8] | [14] | [15]
inactive: all other assays above

CCOCCOC(C)=O
not listed: [1] | [15] | [19]
inactive: all other assays above

Cc1ccccc1CO[C@@H]1C[C@@]2(C(C)C)CC[C@]1(C)O2
active: [10] 31.3 µM
not listed: [8] | [15] | [18]
inactive: all other assays above
